Results published in PubChem BioAssay AID1224904 (Broad Institute, 2016).
Where “and” joins values, the source holds several entries; their conditions need not be identical. Equal entries are not always repeated. The campaign covered roughly 37,000 compounds. About 290 (0.78%) were called active. About 10% were inconclusive and are not listed.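 The calls were made as follows: active = mean inhibition of at least 10% in the main channel, exceeding the control channel by a set limit; inconclusive = inhibition of 10% or more but channel gap under a set limit; inactive = mean inhibition below 10%.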 For the sample, actives were picked, then their nearest neighbours and some compounds at random.

Experiment: DUX4 transcriptional activity inhibition in cells – 293T cells, Gaussia and Italica luciferase, primary screen (AID 1224904);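 as to activity change, negative = inhibition: 0% = median of neutral control wells and -100% = median of positive control wells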
Conditions: 293T-iDUX4 ZSCAN4-Gaussia luciferase reporter, 24 h, stronger effect = lower value, concentration not given here; for Gaussia minus Italica difference: measured here: selective DUX4 reporter inhibition
[1] = measured here: Italica tet-on control reporter

Structure (SMILES) | activity change, negative = inhibition | activity change, negative = inhibition [1] | Gaussia minus Italica difference
C/C=C/c1ccc(C2[C@H]3CNC[C@@H]2N3C(=O)Nc2cc(F)ccc2F)cc1 (stereo partly specified) | 15.1% (inactive) and 2.98% (inactive) | 3.89% and 2.36% | 11.2% and 0.626%
CC(C)NC(=O)N1C[C@@H]2[C@H](c3ccccc31)[C@H](CO)N2C(=O)C1CCCC1 | -2.38% (inactive) | -1.49% | -0.893%
O=C(C[C@@H]1CC[C@@H]2[C@H](COC[C@H](O)CN2CC2CCOCC2)O1)NCC1CCCCC1 | 3.21% (inactive) | 11.5% | -8.33%
O=C(C[C@@H]1C[C@H]2c3cc(NC(=O)Nc4ccccc4F)ccc3O[C@H]2[C@@H](CO)O1)NCc1ccncc1 | -1.77% (inactive) | 0.554% | -2.32%
CCCNC(=O)N(C)C[C@H]1Oc2ncc(-c3ccc(C(=O)N(C)C)cc3)cc2C(=O)N([C@@H](C)CO)C[C@@H]1C | -0.44% (inactive) | 5.7% | -6.14%
COc1ccccc1C#Cc1ccc([C@@H]2[C@@H](CO)N3CCCCN(S(C)(=O)=O)C[C@@H]23)cc1 | -1.08% (inactive) | 5.65% | -6.73%
CCCNC(=O)N(C)C[C@@H]1Oc2ncc(C#CCc3ccccc3)cc2C(=O)N([C@@H](C)CO)C[C@H]1C | 5.53% (inactive) | 3.94% | 1.6%
COc1ccc(NC(=O)N2C[C@H](O)COC[C@@H]3O[C@@H](CC(=O)NCc4ccccc4OC)CC[C@H]32)cc1 | 2.52% (inactive) | 3.01% | -0.496%
O=C(C1CCC1)N1CC2(C1)[C@H](c1ccccc1)[C@H](CO)N2Cc1nccs1 | 12.8% (inactive) | 2.26% | 10.6%
C[C@H](NC(=O)C[C@@H]1C=C[C@H](NC(=O)CN2CCOCC2)[C@H](CO)O1)c1ccccc1 | 4.92% (inactive) | 1.16% | 3.76%
COc1ccccc1C#Cc1ccc([C@H]2[C@H](CO)N3CCCCN(C(=O)C4CCC4)C[C@@H]23)cc1 | -36.1% (active) | -8.62% | -27.4%
Cc1noc(C)c1S(=O)(=O)N(C)C[C@@H]1OCc2ccccc2-c2ccccc2C(=O)N([C@@H](C)CO)C[C@H]1C | 1.81% (inactive) | 12.5% | -10.7%
C[C@@H]1CN([C@@H](C)CO)C(=O)c2c(c3ccccc3n2C)-c2ccccc2CO[C@H]1CN(C)S(=O)(=O)c1cccs1 | -5.46% (inactive) | -1.09% | -4.37%
CNC(=O)C[C@H]1CC[C@@H]2[C@H](COc3ccc(NC(=O)Nc4ccc(F)c(F)c4)cc3C(=O)N2C)O1 | -0.979% (inactive) | -3.84% | 2.86%
COCC#Cc1cnc2c(c1)C(=O)N([C@H](C)CO)C[C@H](C)[C@H](CN(C)Cc1ccc(-c3ccccc3)cc1)O2 | -1.2% (inactive) | -1.59% | 0.393%
O=C(C[C@@H]1CC[C@@H](NC(=O)Nc2ccc(F)cc2)[C@@H](CO)O1)NCCN1CCCC1 | 3.27% (inactive) | -1.07% | 4.34%
COc1ccc(NC(=O)N(C)C[C@@H]2OCc3cn(nn3)CCCC(=O)N([C@H](C)CO)C[C@H]2C)c(OC)c1 | -6.81% (inactive) | 4.76% | -11.6%
CN1C(=O)c2cc(NC(=O)Nc3ccccc3F)ccc2OC[C@H]2O[C@@H](CC(=O)Nc3cccc(Cl)c3)CC[C@@H]21 | 2.01% (inactive) | 1.81% | 0.199%
CCCNC(=O)N1C[C@@H](O)COC[C@@H]2O[C@H](CC(=O)N3CCN(C)CC3)CC[C@H]21 | 1.94% (inactive) | 0.769% | 1.17%

Structure (SMILES) | activity change, negative = inhibition | activity change, negative = inhibition [1] | Gaussia minus Italica difference
CNC(=O)C[C@@H]1CC[C@H]2[C@H](COc3ccc(NC(=O)C4CC4)cc3C(=O)N2C)O1 | 2.13% (inactive) | -0.014% | 2.15%
CC=Cc1ccc2n(c1=O)C[C@@H]1[C@@H](CO)[C@H](C(=O)N(C)C)N(CC3CCOCC3)[C@H]21 (mixture of isomers) | 3.1% (inactive) | 6.26% | -3.17%
CCNC[C@@H]1[C@@H](c2ccccc2)[C@@H](CO)N1C(=O)Cc1ccccn1 | -0.0686% (inactive) | 0.573% | -0.642%
CCCNC(=O)N1C[C@@H]2[C@H](c3ccccc31)[C@@H](CO)N2C(=O)NC(C)C | -3.62% (inactive) | 0.166% | -3.78%
CN1C(=O)c2cc(NC(=O)c3ccc(Cl)cc3)ccc2OC[C@@H]2O[C@@H](CC(=O)O)CC[C@H]21 | 3.27% (inactive) | 2.43% | 0.834%
CO[C@@H](CN(C)C(=O)Nc1ccc(F)cc1)[C@H](C)CN(Cc1ccccc1Cl)[C@@H](C)CO | 1.39% (inactive) | -1.3% | 2.69%
C[C@@H](NC(=O)[C@@H]1[C@@H](CO)[C@@H]2Cn3c(ccc(C4=CCCCC4)c3=O)[C@@H]2N1C)c1ccccc1 | 3.54% (inactive) | 1.39% | 2.15%
C[C@H]1CN([C@@H](C)CO)C(=O)c2c(c3ccccc3n2C)-c2ccccc2CO[C@H]1CN(C)Cc1ccc2c(c1)OCO2 | 3.62% (inactive) | -0.444% | 4.06%
O=C(C[C@H]1CC[C@@H]2[C@H](COC[C@H](O)CN2S(=O)(=O)c2ccccc2)O1)N1CCOCC1 | 7.87% (inactive) | 8.06% | -0.196%
CCN(C[C@@H]1[C@@H](c2ccccc2)[C@H](CO)N1C(C)=O)C(=O)NC(C)C | -4.96% (inactive) | -1.07% | -3.89%
COc1ccccc1CN1[C@@H]2CNC[C@H]1C2c1ccc(-c2cccc(C#N)c2)cc1 (stereo partly specified) | 2.24% (inactive) and -7% (inactive) | 7.91% and -13.5% | -5.67% and 6.5%
C[C@H](CO)N1C[C@H](C)[C@@H](CN(C)Cc2ccc(C(F)(F)F)cc2)OCc2ccccc2-c2c(n(C)c3ccccc23)C1=O | -40.3% (active) | -11% | -29.3%
O=C(Cc1ccccc1)N1C[C@@H]2[C@H](c3ccccc31)[C@@H](CO)N2C(=O)C1CCOCC1 | 1% (inactive) | 2.15% | -1.15%
C[C@H](NC(=O)C[C@H]1C=C[C@H](NS(=O)(=O)c2cccc(F)c2)[C@@H](CO)O1)c1ccccc1 | 2.8% (inactive) | 1.12% | 1.67%
CN1C(=O)c2cc(NC(=O)c3cnccn3)ccc2OC[C@@H]2O[C@H](CC(=O)NC3CCC3)CC[C@@H]21 | 3.24% (inactive) | 0.171% | 3.07%
O=C(c1ccccc1F)N1C[C@@H]2[C@H](c3ccccc31)[C@H](CO)N2C(=O)C1CCCC1 | 1.9% (inactive) | 3.72% | -1.83%
O=C(C[C@@H]1CC[C@@H]2[C@H](COC[C@H](O)CN2C(=O)c2cccnc2)O1)NC1Cc2ccccc2C1 | 3.73% (inactive) | -3.66% | 7.39%
Cc1ccccc1-c1ccc(C2[C@@H]3CN(C(=O)C4CCCCC4)C[C@H]2N3)cc1 (stereo partly specified) | -6.47% (inactive) | -0.357% | -6.12%
O=C(Nc1cccc(F)c1)N1CCCCN2[C@H](CO)[C@H](c3ccc(C#CC4CC4)cc3)[C@@H]2C1 | -32.4% (active) | 5.1% | -37.5%

Structure (SMILES) | activity change, negative = inhibition | activity change, negative = inhibition [1] | Gaussia minus Italica difference
COc1ccc2c3c(n(C)c2c1)[C@@H](CO)N(C(=O)c1ccccn1)CC31CN(C)C1 | 15.3% (inactive) | 6.61% | 8.66%
COc1ccc(S(=O)(=O)N2CC[C@@H]3[C@@H](CO)Nc4ccc(C#Cc5cccnc5)cc4[C@@H]32)cc1 | 2.41% (inactive) | -7.96% | 10.4%
CCNC(=O)C[C@@H]1CC[C@@H]2[C@H](COC[C@H](O)CN2S(=O)(=O)c2ccc(Oc3ccccc3)cc2)O1 | 1.12% (inactive) | 2.14% | -1.02%
O=C(Nc1cccc(F)c1)N1CC(=O)N2[C@H](CO)[C@H](c3ccc(C#CC4CC4)cc3)[C@@H]2C1 | 2.91% (inactive) | -11.7% | 14.6%
N#C[C@@H]1[C@@H](c2ccc(-c3ccccc3F)cc2)[C@@H](CO)N1C(=O)C1CC1 | -3.2% (inactive) | -0.917% | -2.29%
CNC[C@H]1Oc2ncc(C#Cc3ccccc3F)cc2C(=O)N([C@H](C)CO)C[C@H]1C | -2.73% (inactive) | -1.01% | -1.72%
C[C@@H](O)C#Cc1ccc([C@@H]2[C@H]3CN(S(=O)(=O)c4ccccc4)CCCCN3[C@H]2CO)cc1 | 25.7% (inactive) | 12.9% | 12.9%
O=C(Cc1ccccc1)N1C[C@H]2[C@@H](c3ccccc31)[C@H](CO)N2C(=O)C1CCOCC1 | -0.397% (inactive) | -3.56% | 3.16%
O=C(Nc1ccccc1)N1C[C@H]2[C@@H](c3ccccc31)[C@H](CO)N2Cc1ccc(F)cc1 | -5.39% (inactive) | -0.0374% | -5.35%
COc1cccc(C(=O)N2C[C@@H]3[C@H](c4ccccc42)[C@H](CO)N3Cc2ccccc2F)c1 | -0.575% (inactive) | 3.46% | -4.03%
O=C(NCC1CC1)[C@@H]1[C@@H](CO)[C@@H]2Cn3c(ccc(-c4ccncc4)c3=O)[C@@H]2N1Cc1cocn1 | -0.331% (inactive) | -1.44% | 1.11%
COc1cccc(CN2[C@H](CO)[C@@H]3c4ccccc4N(C(=O)c4ccncc4)C[C@@H]32)c1 | -3.19% (inactive) | 4.06% | -7.25%
CCCNC(=O)N1C[C@@H](O)COC[C@H]2O[C@H](CC(=O)NCCCN3CCOCC3)CC[C@@H]21 | 5.88% (inactive) | 6.39% | -0.509%
Cc1noc(C)c1NC(=O)N[C@@H]1C=C[C@H](CC(=O)N2CCCCC2)O[C@H]1CO | 5.84% (inactive) | 1.64% | 4.2%
CCC(=O)N1[C@H](C(=O)NCc2ccc(F)cc2)[C@@H](CO)[C@@H]2Cn3c(ccc(C4=CCCCC4)c3=O)[C@@H]21 | 2.81% (inactive) | -5.8% | 8.61%
N#Cc1ccc(-c2ccc(C3[C@@H]4CN(S(=O)(=O)c5ccc(F)cc5)C[C@H]3N4)cc2)cc1 (stereo partly specified) | -15.8% (active) | 11.7% | -27.5%
O=C(CCN1CCCCC1)NCC[C@@H]1CC[C@H](NS(=O)(=O)c2cccc(Cl)c2)[C@H](CO)O1 | 5.38% (inactive) | -7.23% | 12.6%
CCCNC(=O)[C@@H]1[C@@H](CO)[C@@H]2Cn3c(ccc(C4=CCCCC4)c3=O)[C@H]1N2CCC | 0.23% (inactive) | -0.339% | 0.57%
CCCNC(=O)N1C[C@@H](O)COC[C@H]2O[C@H](CC(=O)N3CCC(Cc4ccccc4)CC3)CC[C@@H]21 | -2.96% (inactive) | -2.25% | -0.719%
